Values joined by “and” are separate entries in the source; they are usually repeats but may differ in a detail not shown here. Identical values can stand only once. Active and inactive are the calls of the source.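 How the source made its calls: active means compounds whose cell count with miR-34 switched on is under 0.7 times the count with it off; inactive means the rest.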
Assay: viability loss with induced miR-34 in A549 – imaging, A549 dox-inducible miR-34, nuclei and caspase counts, primary screen (AID 1347080); further: test concentration not given here
Details: A549 miR-34 inducible, Hoechst nuclei count, 48 h
[1] = stronger effect = lower value, cell number ratio, induced over uninduced
[2] = measured here: relative caspase fold change +Dox/-Dox
[3] = measured here: total cells with miR-34 induction, stronger effect = lower value
[4] = measured here: total cells without miR-34 induction

Structure (SMILES)	fold change [1]	fold change [2]	cell count [3]	cell count [4]
CCCCCCC[C@H](O)/C=C/[C@H]1[C@H](O)CC(=O)[C@@H]1C/C=C\CCCC(=O)O	0.933 (inactive)	1.19	5790	6200
CCCCCCCCCCCCCCCC(=O)OC	0.995 (inactive)	0.98	5710	5750
CC(C)Oc1ccc(C(=O)c2ccc(NC3=NCCN3)cc2)cc1	1.07 (inactive)	0.773	6020	5650
CC(C)CCOc1ccc(NC(=S)Nc2ccc(OCCC(C)C)cc2)cc1	0.881 (inactive)	0.401	4560	5170
CCCCCC(=O)/C=C/C=O	1.01 (inactive)	1.61	5770	5720
CCCCC/C=C/C=C1/C(=O)C[C@H](O)[C@@H]1C/C=C\CCCC(=O)O	1.04 (inactive)	1.03	6090	5880
CCCCCCCC/C=C\CCCCCCCC(=O)N[C@H](CO)Cc1ccc(O)cc1	1.03 (inactive)	1.33	6010	5860
CCCCCCCCCCCCCCCCOC[C@H](COP(=O)([O-])OCC[N+](C)(C)C)OC(=O)CCCCCCCC(=O)O	0.862 (inactive)	0.772	4600	5340
CCCCc1ccc(N=CNO)c(C)c1	1.01 (inactive)	0.762	6020	5950
O=C1N[C@@H]2[C@@H](O)[C@@H](O)[C@H](O)[C@@H](CO)N2C1=O	0.921 (inactive)	0.979	4980	5410
CCCCCCC[C@H](O)/C=C/[C@@H]1[C@@H](C/C=C\CCCC(=O)O)[C@@H](O)C[C@H]1O	0.945 (inactive)	1.5	6150	6520
CC(C)c1cc2c(c(O)c1O)C13CCCC(C)(C)C1CC2OC3=O (stereo not given)	0.942 (inactive)	1.02	5390	5730
CCCCCCCCCCCCCCCCC(=O)NCCO	1.04 (inactive)	0.673	6030	5800
CCCCC/C=C\C=C1\C(=O)CC[C@@H]1C/C=C\CCCC(=O)O	0.94 (inactive)	0.792	5640	6000
CCCCCCCCCCCCCCCCOC[C@H](COP(=O)([O-])OCC[N+](C)(C)C)SC(=O)CCCCCC	0.987 (inactive)	1.56	5880	5950
CCCCCCCC/C=C\CCCCCCCCCCCCCC(=O)N[C@@H](CO)[C@H](O)/C=C/CCCCCCCCCCCCC	0.996 (inactive)	0.823	5810	5830
CCCCC[C@H](O)/C=C/[C@@H]1[C@@H](CCCCC(CC(=O)O)OC)[C@@H](O)C[C@H]1O (stereo not given in full)	0.924 (inactive)	1.3	5980	6470
CCCCC(C)(C)[C@H](O)/C=C/[C@H]1[C@H](O)CC(=O)[C@@H]1CC(=O)CCCCC(=O)O	0.919 (inactive)	1.32	5680	6180
CCCCC[C@H](O)/C=C/[C@H]1C(=O)C[C@H](O)[C@@H]1C/C=C\CCCC(=O)NC(CO)CO	0.913 (inactive)	1.9	5680	6220
COc1c(O)c2c(=O)cc(OC)c3c4c(OC)cc(=O)c5c(O)c(OC)c(C[C@@H](C)OC(=O)c6ccccc6)c(c(c1C[C@@H](C)OC(=O)Oc1ccc(O)cc1)c23)c54	0.961 (inactive)	0.723	2210	2300

Structure (SMILES)	fold change [1]	fold change [2]	cell count [3]	cell count [4]
CCCCCCCCCCCCCCCC(=O)OC[C@@H](O)COP(=O)([O-])OCC[N+](C)(C)C	1.02 (inactive)	1.32	5910	5770
CCCCCCCC(=O)CC[C@@H]1[C@@H](C/C=C\CCCC(=O)O)[C@@H](O)C[C@H]1O	0.944 (inactive)	1.3	5400	5720
CCCCCCCCCCCCCCCNC(=O)C1CCCCC1	1.13 (inactive)	0.274	6830	6070
CCCCC[C@](C)(O)/C=C/[C@H]1[C@H](O)CC(=O)[C@@H]1C/C=C\CCCC(=O)O	0.915 (inactive)	1.22	5410	5910
CCCCC/C=C\C/C=C\C/C=C\C/C=C\CCCC(=O)SCC(O)CO (stereo not given)	0.986 (inactive)	0.486	5460	5540
OCC(O)[C@@H](O)CO (stereo not given in full)	0.92 (inactive)	0.896	8910	9680
CCCCCCCCCCCCCCCCOC[C@H](COP(=O)([O-])OCC[N+](C)(C)C)OC(=O)CCC	0.868 (inactive)	0.912	5110	5890
c1ccc(C(OC2CCN(CCCc3nn[nH]n3)CC2)c2ccccc2)cc1	0.935 (inactive)	1.12	5840	6240
CC\C=C/C=C/C=C/C=C\CCCCCCCC(=O)O	0.875 (inactive)	0.385	4740	5410
COc1ccc2c(c1)c(CC(=O)SC[C@H](NC(C)=O)C(=O)OCCCCO[N+](=O)[O-])c(C)n2C(=O)c1ccc(Cl)cc1	1.08 (inactive)	0.702	6270	5810
Nc1nc2c([nH]c(=O)n2[C@H]2C[C@H](O)[C@@H](CO)O2)c(=O)[nH]1	0.857 (inactive)	1.18	4960	5800
CCCCCCCCCCCCCCCC(=O)OC[C@H](COP(=O)([O-])OCC[N+](C)(C)C)OC(=O)CCCCCCCCCCCCCCC	0.881 (inactive)	0.572	5330	6060
C[C@@H]1C[C@H]2O[C@@H]2/C=C\C=C\C(=O)Cc2c(Cl)c(O)cc(O)c2C(=O)O1	1.01 (inactive)	1.3	2240	2220
CCOC(=O)c1ccc(N=Nc2ccc(O)c(CC(=O)O)c2)cc1	0.95 (inactive)	0.801	6160	6490
CCCCC(C)(C)[C@H](O)/C=C/[C@H]1C(=O)C[C@H](O)[C@@H]1C/C=C\CCCC(=O)O	1.04 (inactive)	0.943	5440	5250
CN	1.06 (inactive)	0.984	4700	4430
CCCCCCCCCCCCCCCC(=O)NC(C)C	1.13 (inactive)	0.996	6190	5500
CCCCCC(=O)CC[C@@H]1[C@@H](C/C=C\CCCC(=O)OC(C)C)[C@@H](O)C[C@H]1O	0.977 (inactive)	1.56	6190	6330
CCCC1([C@@H](O)C/C=C/[C@H]2[C@H](O)CC(=O)[C@@H]2CCCCCCC(=O)O)CCC1	0.95 (inactive)	1.46	5970	6280
CCCCC[C@H](O)/C=C/[C@H]1[C@H](O)CC(=O)[C@@H]1C/C=C\CCCC(=O)Oc1ccc(NC(C)=O)cc1	0.993 (inactive)	0.876	6020	6060

Structure (SMILES)	fold change [1]	fold change [2]	cell count [3]	cell count [4]
COc1ccc2cc(CC(=O)O)ccc2c1	0.964 (inactive)	1.2	5630	5840
O=P(O)(O)OC1[C@@H](O)[C@H](O)C(O)[C@H](O)[C@@H]1O (stereo not given in full)	0.924 (inactive)	0.602	5550	6010
CCCCCCCCCCCCCCCCOC[C@H](COP(=O)([O-])OCC[N+](C)(C)C)OCC	0.91 (inactive)	1.05	5080	5580
CCCCCCCCCCCCCCOc1ccc(C(=O)O)o1	0.937 (inactive)	1	5650	6030
O=C(c1cccs1)c1ccc(OCCCO)c(Cl)c1Cl	0.896 (inactive)	0.529	5620	6270
CCCCC[C@H](O)/C=C/[C@H]1C(=O)C[C@H](O)[C@@H]1CCCCCCC(=O)O	0.92 (inactive)	0.486	4900	5320
O=C(CN=C(c1ccccc1)c1ccccc1)OCc1ccccc1	0.875 (inactive)	1.1	5290	6050
Cc1ccccc1C#Cc1ccc(CCC(=O)O)cc1	1.11 (inactive)	1.21	6610	5930
CCCCCCCC/C=C\CCCCCCCCOCCOP(=O)([O-])OCC[N+](C)(C)C	0.927 (inactive)	0.887	5510	5950
CCCCC[C@H](O)/C=C/[C@@H]1[C@@H](C/C=C/CCCC(=O)O)[C@@H](O)C[C@H]1O	0.9 (inactive) and 0.944 (inactive)	1.55 and 0.855	5350 and 5640	5940 and 5970
CC(C)(C)C(=O)Nc1ccccc1	0.896 (inactive)	1.18	5080	5670
C=C1C[C@H](O)[C@H](C/C=C\CCCC(=O)O)[C@H]1/C=C/[C@@H](O)CCCCC	0.988 (inactive)	1.72	5940	6010
CCCCCCCCCCCCCCCC(=O)OC[C@H](COP(=O)([O-])OCC[N+](C)(C)C)OC(=O)CCCC(=O)/C=C/C(=O)O	1 (inactive)	0.771	5760	5760
O=C(CCC/C=C\C[C@H]1C(=O)C[C@@H](O)[C@@H]1/C=C/[C@@H](O)CCc1ccccc1)NC(CO)CO	0.931 (inactive)	0.89	5500	5910
CCCCCCCCCCCCCCNC(=O)C1CCCCC1	0.905 (inactive)	0.661	4920	5430
CC#CCC(C)[C@H](O)/C=C/[C@@H]1[C@H]2C/C(=C\CCCC(=O)O)C[C@H]2C[C@H]1O (stereo not given in full)	0.896 (inactive)	1.12	5570	6220
CCCCC[C@@](C)(O)/C=C/[C@@H]1C(C/C=C\CCCC(=O)O)[C@@H](O)C[C@H]1O (stereo not given in full)	0.939 (inactive)	1.76	6110	6510
O=C(O)CCC/C=C/C[C@@H]1[C@@H](/C=C/[C@@H](O)COc2cccc(C(F)(F)F)c2)[C@H](O)C[C@@H]1O	0.985 (inactive)	1.11	6470	6570
CCCCC(C)(C)[C@H](O)/C=C/[C@H]1C=CC(=O)[C@@H]1CCCCCCC(=O)O	1 (inactive)	1.69	5490	5490
COC(=O)CCC[C@H](O)[C@H](O)CO	1.05 (inactive)	0.845	5290	5040
